Screening results from PubChem.
Compounds with a hit are over-represented: about 2.3% of the library has one in this group of screens.
Mcl-1 Bim block: disrupts Bim peptide binding to human Mcl-1. Bead-based flow cytometry, Bim peptide-Mcl-1 binding. inhibition, % at 10 µM. hit rate 0.1% among 190,000; in the data active = inhibition above about 40%;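 note: 0% = no compound tracer wells and 100% = peptide blocker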
Target sequence (Q07820 whole entry, looked up): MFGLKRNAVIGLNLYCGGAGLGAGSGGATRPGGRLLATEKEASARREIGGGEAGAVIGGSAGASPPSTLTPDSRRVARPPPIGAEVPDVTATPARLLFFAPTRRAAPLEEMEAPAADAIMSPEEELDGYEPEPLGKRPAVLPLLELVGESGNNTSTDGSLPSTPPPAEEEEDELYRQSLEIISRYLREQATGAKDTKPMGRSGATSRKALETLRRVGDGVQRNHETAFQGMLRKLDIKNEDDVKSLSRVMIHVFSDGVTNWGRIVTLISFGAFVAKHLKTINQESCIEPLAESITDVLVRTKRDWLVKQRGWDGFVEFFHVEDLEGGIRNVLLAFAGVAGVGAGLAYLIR
Mcl1 Noxa PPI: Mcl-1/Noxa interaction inhibition | inhibition, % at 21.7 µM | TR-FRET Mcl-1/Noxa peptide binding, 2 h | AID 1022 | hit rate 1.5% among 220,000 | Q07820;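 active = compounds that cut the protein-peptide binding signal by more than 50% relative to plate controls in a single-dose test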;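 note: His-tagged Mcl-1 with rhodamine Noxa BH3 peptide and terbium anti-His antibody; 0% = Mcl-1 plus Noxa peptide wells and 100% = peptide-only wells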
Bcl-xL primary: inhibitors of human Bcl-xL; Q07817; GST-Bcl-xL / FITC-Bim BH3 peptide fluorescence polarization; inhibition, % at 10.9 µM; hit rate 0.7% among 320,000;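 active = inhibition above the mean of all tested compounds plus 3 SD, cutoff set per campaign, cut at about 30% in these data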;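 note: 0% = DMSO wells and 100% = unlabeled Bim-BH3 peptide competitor; inhibitors lower millipolarization by displacing the labeled peptide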
Target sequence (Q07817 whole entry, looked up): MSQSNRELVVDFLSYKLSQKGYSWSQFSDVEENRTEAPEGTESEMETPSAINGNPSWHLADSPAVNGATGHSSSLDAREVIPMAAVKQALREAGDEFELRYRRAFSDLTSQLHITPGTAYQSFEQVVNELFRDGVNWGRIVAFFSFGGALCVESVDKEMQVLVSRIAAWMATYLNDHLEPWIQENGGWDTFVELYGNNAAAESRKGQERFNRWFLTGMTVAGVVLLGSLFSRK
MCL1-BIM inh: MCL1-BIM-BH3 interaction inhibition (human). Q07820. GST-MCL1 / FITC-Bim-BH3 fluorescence polarization. inhibition, % at 10.9 µM. hit rate 0.68% among 320,000. AID 2057;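 active = inhibition above the mean inhibition of all tested compounds plus 3 SD, set per campaign, cut at about 40% in these data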;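 note: 0% = DMSO wells and 100% = unlabeled Bim-BH3 peptide control; higher means more loss of mP so more displacement of Bim peptide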
GLD-1 TGE inh: GLD-1-TGE RNA interaction inhibition (C. elegans). Q17339. purified GLD-1 + fluorescein TGE RNA, fluorescence polarization. inhibition, % at 5.96 µM. hit rate 0.44% among 320,000. AID 2280;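 active = percent inhibition above a per-plate cutoff, the plate mean of test compounds plus 3 SD, cut at about 30% in these data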;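 note: 0% = DMSO wells with GLD-1 and probe and 100% = wells lacking GLD-1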
Mcl1-Bid inh: Mcl-1/Bid interaction inhibition | Q07820 | TR-FRET Mcl-1/Bid-Dy647 peptide binding, 1536-well | inhibition, % at 21.7 µM | hit rate 0.97% among 220,000 | AID 1021;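 active = compounds that cut the binding signal by more than half at the single screening dose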;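 note: His-tagged Mcl-1 with europium anti-His antibody binding Bid BH3 peptide; 0% = Mcl-1 plus peptide wells and 100% = peptide-only wells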
Bcl-xL conf: counter-screen for MCL1 inhibitors: confirmation of human Bcl-xL inhibitors. shares compounds with MCL1-BIM inh. hit rate 54% among 1,700. GST-Bcl-xL / FITC-Bim BH3 peptide FP binding. AID 2166. inhibition, % at 10.9 µM;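 active = inhibition above a cutoff equal to the mean inhibition of all tested compounds plus 3 SD, cut at about 30% in these data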;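 note: 0% = DMSO wells and 100% = unlabeled Bim BH3 control peptide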
MCL1 BIM confirm: MCL1-BIM-BH3 interaction inhibition, confirmation. shares compounds with MCL1-BIM inh. GST-MCL1 / FITC-Bim-BH3 fluorescence polarization. inhibition, % at 10.9 µM. hit rate 61% among 1,700;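 active = inhibition above the average of all tested compounds plus 3 SD, cut at about 40% in these data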;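 note: 0% = DMSO wells and 100% = unlabeled Bim-BH3 control peptide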
GLD1 RNA confirm: GLD-1 TGE RNA interaction inhibition, confirmation; shares compounds with GLD-1 TGE inh; GLD-1/FL-TGE RNA fluorescence polarization, biochemical; inhibition, % at 5.96 µM; hit rate 10% among 550; AID 2459;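 active = average inhibition across triplicates above the hit cutoff set in the primary screen, cut at about 32% in these data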;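 note: 0% = GLD-1 with RNA probe and DMSO and 100% = wells lacking GLD-1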
Starred values were filed as active, the others as inactive; . = no result shown; + = active, no number.

SMILES | Mcl-1 Bim block | Mcl1 Noxa PPI | Bcl-xL primary | MCL1-BIM inh | GLD-1 TGE inh | Mcl1-Bid inh | Bcl-xL conf | MCL1 BIM confirm | GLD1 RNA confirm
COC(=O)c1cc2c(C)cc3ccc(C)cn3c-2c1C(=O)OC | 3 | -15 | 93* | 99* | 55* | -40 | 75* | 98* | 41*
CSc1c(C#N)c(N)nc2sc(C(=O)c3ccccc3)c(N)c12 | . | 6 | 51* | 58* | 33* | -38 | 71* | 87* | 21
O=[N+]([O-])c1nn(-c2ccc3c(c2)OCCO3)n(O)c1=NCc1ccc(F)cc1Cl | -3 | 10 | 79* | 67* | 32* | -17 | 10 | 0 | -3
CCOC(=O)c1ccc2c(c1)C1C=CCC1C(C(=O)OCC)N2 (stereo not given) | . | . | 25 | 22 | 0 | . | . | . | .
Cc1ccc(-c2nn(CCC(=O)Nc3cccnc3)c(=O)c3ccccc23)cc1 | . | 12 | 82* | 85* | 61* | -2 | 73* | 97* | -3
Nc1ncc(-c2ccccc2)c(-c2ccc(O)cc2O)n1 | . | . | 50* | 51* | 43* | . | 14 | 16 | 11
O=C(NCCC1=CCCCC1)C(=O)NCc1ccncc1 | 2 | 10 | 73* | 68* | 47* | -19 | 9 | -1 | 13
CC(C)(C)NC(=O)c1ccc2c(c1)N(CC(=O)N1CCCCC1)C(=O)C(C)(C)O2 | . | . | 3 | 9 | -7 | . | . | . | .
CCCCCCCCOc1ccc(C(=O)O)cc1 | . | . | 6 | 7 | 4 | . | . | . | .
CC(C)Sc1nc(N2CCOCC2)c2c(c1C#N)CC(C)(C)N(C)C2 | 0 | 14 | 50* | 50* | 39* | -14 | 22 | 36 | 2
O=C(NC12CC3CC(CC(C3)C1)C2)c1cnccn1 | -5 | 12 | 42* | 53* | 34* | -14 | 29 | 40* | -10
O=S1(=O)CCC(NC2CCCC2)C1 (stereo not given) | . | . | 6 | 6 | 1 | . | . | . | .
COc1ccccc1C1C2=C(CCCC2=O)N(CC(=O)O)C2=C1C(=O)CCC2 | . | . | 48* | 47* | 58* | . | 9 | 12 | -1
COc1cccc(=O)c2c(C)n(-c3ccc(C(=O)O)cc3)c(C)c12 | 0 | 19 | 68* | 91* | 38* | -35 | 21 | 29 | 14
Cc1ccc(Nc2nc(-c3ccccc3)c(CC(=O)O)s2)cc1 | 9 | 12 | -30 | -44 | -38 | -23 | . | . | .
CNc1nnc(Sc2ncccc2[N+](=O)[O-])s1 | . | -1 | 64* | 62* | 40* | 2 | 6 | -1 | -2
Cn1c(=O)cc2c3c(c(N4CCCCC4)ccc31)C(=O)c1ccccc1-2 | . | 26 | 147* | 152* | 82* | -38 | 112* | 143* | 46*
NS(=O)(=O)c1ccc(CNC(=O)c2ccccc2SCC(=O)N2CCCC2)cc1 | . | . | -2 | 6 | 4 | . | . | . | .
Cc1nn2c(N)csc2nc1=O | 13 | 28 | 57* | 58* | 34* | 8 | 51* | 59* | 20
O=C(Nc1ccccn1)c1cc2cc([N+](=O)[O-])ccc2s1 | 0 | 36 | -13 | 2 | 0 | 8 | . | . | .
Cc1c(C=O)c2ccccc2n1CC(=O)NCc1ccc2c(c1)OCO2 | -3 | -13 | 6 | 3 | 7 | -2 | . | . | .
Cc1ccc(Nc2nnc(SCC(=O)Nc3cc(C(=O)O)ccc3C)s2)c(C)c1 | . | 3 | -4 | 3 | 6 | -20 | . | . | .
CN=C1S/C(=C\c2ccc(O)c(OC)c2)C(=O)N1C | . | . | -12 | -16 | -23 | . | . | . | .
COc1ccc(Nc2nnc(SCc3cc(=O)n4ccsc4n3)s2)cc1 | -1 | 44 | 66* | 68* | 41* | -34 | -4 | -3 | 36*
CCn1c(CSc2nnc3ccccn23)nc2cc(C(=O)O)ccc21 | 0 | 23 | 99* | 110* | 95* | -14 | 64* | 86* | 32*
SMILES | Mcl-1 Bim block | Mcl1 Noxa PPI | Bcl-xL primary | MCL1-BIM inh | GLD-1 TGE inh | Mcl1-Bid inh | Bcl-xL conf | MCL1 BIM confirm | GLD1 RNA confirm
O=C1C2=C(SCCS2)C(=O)N1CCCO | 0 | -3 | 87* | 92* | 75* | -19 | 74* | 94* | 49*
CCOc1ccccc1C(=O)NCC(=O)OCC(=O)N1CCCC1 | . | . | . | . | 1 | . | . | . | .
COc1cccc(C2C=C(c3ccc(OC)cc3OC)Nc3nnnn32)c1 (stereo not given) | -1 | 7 | 54* | 51* | 39* | -57 | 14 | 22 | 18
Nc1nc(Cl)cc(NCCc2ccccc2)n1 | 1 | -28 | 3 | 9 | 3 | -16 | . | . | .
Cc1cccn2c(=O)c3cc(C#N)c(=NC(=O)c4ccncc4)n(CCCOC(C)C)c3nc12 | -1 | 6 | 73* | 87* | 44* | 14 | 43* | 48* | 28
COC(=O)/C=C/c1cnc[nH]1 | . | . | 2 | 2 | 5 | . | . | . | .
O=C(CNC(=S)N(Cc1ccccc1Cl)C1CCCC1)NCCN1CCOCC1 | 1 | 1 | 2 | 4 | 3 | -29 | . | . | .
CN1c2ccccc2N(C)C1(C)c1ccccc1 | 1 | 80* | 69* | 65* | 48* | 39 | 74* | 101* | 9
COc1ccc(-n2nc3cc(N)c(Br)cc3n2)cc1 | . | . | 0 | 3 | 3 | . | . | . | .
CC(C)c1ccc(N2C(=O)/C(=C/N(C)C)SC2=S)cc1 | . | -11 | + | + | 74* | -8 | + | + | -6
Cc1cc(C)c(C2=CC(c3ccccc3)n3ncnc3N2)cc1C (stereo not given) | . | . | 5 | -1 | 9 | . | . | . | .
COc1ccc(CN2CC[C@H]3C=CCc4cccc(c43)C2)cc1 | . | . | 72* | 87* | 60* | . | 19 | 16 | 1
CCOC(=O)c1nccnc1C(=O)Nc1ccc(C(F)(F)F)cc1 | 0 | 1 | 7 | 11 | 4 | -16 | . | . | .
O=C(COC(=O)c1cccc(C(F)(F)F)c1)NC(=O)NC1CCCC1 | . | . | . | . | 2 | . | . | . | .
N#CC1(C#N)COC23CCCCC2C1(C#N)C(=N)O3 (stereo not given) | 0 | 12 | 68* | 78* | 45* | -32 | 16 | 15 | -4
O=C(CN1CCN(CCN2C(=O)c3cccc4cccc(c34)C2=O)CC1)c1ccc(Cl)cc1 | 1 | 40 | . | . | . | -2 | . | . | .
Cc1ccc(C)c(COc2coc(CN3CCN(C(=O)c4ccco4)CC3)cc2=O)c1 | . | . | 5 | 3 | 4 | . | . | . | .
COc1ccc(N(C(=O)CNC(=O)c2cccs2)C(C(=O)NCC2CCCO2)c2ccccc2)c(OC)c1 (stereo not given) | . | . | 7 | 8 | -1 | . | . | . | .
